Compound activity: PubChem, Broad Institute
Most compounds without a hit are left out; they make up all but 2.1% or so of the library.
NSD2 inh: inhibitors of human histone methyltransferase NSD2; NSD2 peptide methylation, AlphaScreen, 120 min; O96028; actives 0.54% (n = 310,000); inhibition, % at 12.5 µM; in the data active = inhibition above about 50%
PGC1a acetyl inh: PGC1a acetylation modulation, inhibitor mode | U2OS PGC1a acetylation, AlphaScreen anti-acetyl-lysine; with virally co-expressed GCN5 acetyltransferase | inhibition, % at 15.6 µM | actives 0.17% (n = 350,000) | AID 651687;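 active = every replicate shows inhibition of at least 40%; inconclusive = mean inhibition at least 40% but some replicate below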
MLL AF4-AF9 inh: MLL-AF4/AF9 protein interaction inhibition; AlphaScreen, biotin-AF4 peptide binding to FLAG-AF9; inhibition, % at 10 µM; actives 0.47% (n = 350,000); AID 651704;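 active = every replicate reaching a set inhibition limit, whatever the replicate mean, cut at about 25% in these data; inconclusive = mean inhibition reaches that limit but some replicates miss it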
Target sequence (P42568 whole entry, looked up): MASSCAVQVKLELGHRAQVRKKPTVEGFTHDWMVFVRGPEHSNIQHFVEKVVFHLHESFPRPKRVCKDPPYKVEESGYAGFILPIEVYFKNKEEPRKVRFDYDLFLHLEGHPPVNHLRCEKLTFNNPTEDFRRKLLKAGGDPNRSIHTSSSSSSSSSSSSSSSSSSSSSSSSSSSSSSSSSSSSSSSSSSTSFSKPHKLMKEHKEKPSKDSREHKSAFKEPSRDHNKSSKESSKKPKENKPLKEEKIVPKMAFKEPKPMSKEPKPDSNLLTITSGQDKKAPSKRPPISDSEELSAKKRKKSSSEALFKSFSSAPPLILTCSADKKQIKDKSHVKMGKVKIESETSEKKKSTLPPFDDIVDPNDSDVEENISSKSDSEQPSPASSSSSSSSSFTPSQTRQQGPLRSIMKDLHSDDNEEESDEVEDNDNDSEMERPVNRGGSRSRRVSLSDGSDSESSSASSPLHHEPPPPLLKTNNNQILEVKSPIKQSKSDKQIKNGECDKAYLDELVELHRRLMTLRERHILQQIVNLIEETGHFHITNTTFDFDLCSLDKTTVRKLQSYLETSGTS
INS-1E GSIS act: primary screen for activators of insulin secretion dependent on glucose, INS-1E cells, GLuc reporter luminescence. INS-1E GLuc reporter insulin secretion, 2-3 h. activation, % at 16.6 µM. actives 0.61% (n = 370,000);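 active = lowest replicate activation of at least 40%, so every replicate reaches that level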
HIV Env fusion: HIV envelope-mediated fusion inhibition; inhibition, % at 12.3 µM; HeLa-JRFL Env/CEM21 cell fusion, luciferase; actives 1.1% (n = 360,000);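 active = mean replicate inhibition score of at least 50 and every replicate individually at or above 50; inconclusive = only one of the two criteria met; inactive = mean below 50 and not all replicates reaching 50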
Of the large screens only hits and unclear results are named; the others gave an inactive call; [ ] = dose if it differs, or a comment.

COc1cc(OC)cc(-c2n[nH]c(=S)n2-c2ccc3c(c2)OCO3)c1	none (no result: PGC1a acetyl inh)
Cc1noc(C)c1NC(=O)N(C)C[C@H]1Oc2ccc(NC(=O)Nc3cccc4ccccc34)cc2CC(=O)N([C@@H](C)CO)C[C@H]1C	none (no result: NSD2 inh)
O=C(CSCCO)Nc1cccc2ccccc12	none (no result: MLL AF4-AF9 inh, INS-1E GSIS act)
CC(=O)Nc1ccc(S(=O)(=O)N(C)CC(=O)NCCOc2ccccc2)cc1	none
CCN1C(=O)C2(SC(NC(C)=O)=NN2C(C)=O)c2cc(C)cc(C)c21 (stereo not given)	MLL AF4-AF9 inh 50 (no result: HIV Env fusion)
O=C(Nc1nnc(S(=O)(=O)N2CCOCC2)s1)c1ccc(Cl)cc1	none (no result: NSD2 inh, PGC1a acetyl inh)
CCCCNC(=O)N(O)C1N(/N=C/c2cccs2)C(=S)SC1(C)C (stereo not given)	HIV Env fusion 67 (no result: PGC1a acetyl inh)
Cc1ccc(O)c(C2=NOC(O)(C(F)(F)F)C2)c1 (stereo not given)	INS-1E GSIS act 52.1 (no result: MLL AF4-AF9 inh, HIV Env fusion)
COn1c(=O)c(-c2ccc(Cl)cc2)[n+]([O-])c2ccccc21	none (no result: MLL AF4-AF9 inh, INS-1E GSIS act)
C=CCn1c(SCc2c(C)noc2C)nc2sc(C)c(C)c2c1=O	HIV Env fusion 68 (no result: MLL AF4-AF9 inh)
FC(F)Oc1ccc(/C=N/NC(=S)Nc2cc(C(F)(F)F)ccc2Cl)cc1	INS-1E GSIS act 111 (no result: PGC1a acetyl inh, MLL AF4-AF9 inh)
Cc1nn(-c2ccccc2)c(N2CCCC2)c1/C=N/NC(=S)Nc1ccccc1C(F)(F)F	none (no result: PGC1a acetyl inh, INS-1E GSIS act)
O=C(/C=C\c1ccco1)Nc1nc(-c2ccccc2)cs1	none (no result: INS-1E GSIS act)
COc1ccccc1NS(=O)(=O)c1ccc(N/N=C/c2c(C)nn(-c3ccccc3)c2N2CCCC2)c([N+](=O)[O-])c1	none (no result: PGC1a acetyl inh, MLL AF4-AF9 inh)
COc1ccc(NC(=O)CSc2ccc(-c3ccco3)nn2)cc1OC	INS-1E GSIS act 41
C=C1C2(C(=O)NCc3ccco3)CCC(C2)C1(C)C (stereo not given)	none (no result: MLL AF4-AF9 inh, INS-1E GSIS act, HIV Env fusion)
CN1/C(=C\C(=O)COC(=O)c2ccc([N+](=O)[O-])o2)C(C)(C)c2ccccc21	none
CC[C@@]1(C(=O)OC)N[C@H](CN(C)C(=O)COc2ccccc2)[C@@H]2C(=O)N(Cc3ccccc3)C(=O)[C@@H]21	HIV Env fusion 68.6 (no result: NSD2 inh, PGC1a acetyl inh)
O=C(Nc1ccc(Cl)cc1)N1C[C@H]2[C@@H](c3ccccc31)[C@@H](CO)N2C(=O)C1CC1	none (no result: NSD2 inh, HIV Env fusion)
Fc1ccc(/C=C/c2nnc(-c3cccs3)o2)cc1	NSD2 inh 51 (no result: PGC1a acetyl inh)
CCOc1ccc(N(C)S(=O)(=O)c2ccc3[nH]cc(C(=O)NCCOC)c(=O)c3c2)cc1	INS-1E GSIS act 65.9
CCOC(=O)C1(C)C=C(Nc2ccc(OC)cc2)C(=O)N1c1ccc(OC)cc1 (stereo not given)	INS-1E GSIS act 59 (no result: NSD2 inh, MLL AF4-AF9 inh)
Cn1nc(C(C)(C)C)cc1C(=O)NCc1ccc(N2CCCC2=O)cc1	HIV Env fusion 64.1 (no result: MLL AF4-AF9 inh)
Cc1cccc(N(Cc2cc(=O)[nH]c3ccccc23)C(=O)CCl)c1	HIV Env fusion 82 (no result: PGC1a acetyl inh)
CCCCOc1ccc(C(=O)Nc2ccc(OCC(=O)N3CCOCC3)cc2)cc1	none (no result: PGC1a acetyl inh, HIV Env fusion)
Cc1ccccc1C(=O)N1CCC(C(=O)N(CC(C)C)c2c(N)n(CC(C)C)c(=O)[nH]c2=O)CC1	none (no result: HIV Env fusion)
C[C@@H]1CN([C@H](C)CO)C(=O)c2cccc(NS(=O)(=O)c3cn(C)cn3)c2O[C@@H]1CN(C)C(=O)Nc1ccc(F)cc1	none (no result: NSD2 inh)
CCOc1ccc(CN(C)C(=O)CCc2ccc(S(=O)(=O)N3CCCCCC3)cc2)cc1	HIV Env fusion 65
Cc1cccc(COC[C@H](Cc2ccccc2)N2CCN(C(=O)c3cccc(C)c3)CCC2=O)c1	none (no result: NSD2 inh, PGC1a acetyl inh)
O=C(O)c1cc2c(cc1NC(=O)c1ccccc1OC(F)F)OCCCO2	none
C[C@H](CO)N1C[C@H](C)[C@H](CN(C)Cc2ccccc2)Oc2ccc(NC(=O)Nc3cccc4ccccc34)cc2CC1=O	HIV Env fusion 60.2[16.7 µM] (no result: NSD2 inh, PGC1a acetyl inh)
N#C[C@H]1[C@H](c2ccc(C#CC3CCCC3)cc2)[C@@H](CO)N1C(=O)Nc1ccc(F)cc1	HIV Env fusion 56[16.7 µM] (no result: NSD2 inh)
COc1ccc(NC(=O)Nc2ccc3c(c2)C(=O)N([C@H](C)CO)C[C@H](C)[C@H](CN(C)C(=O)CCC(F)(F)F)OCCCC[C@H](C)O3)cc1	none (no result: NSD2 inh, MLL AF4-AF9 inh)
COC(=O)c1ccccc1NS(C)(=O)=O	none (no result: NSD2 inh)
C[C@H](CO)N1C[C@H](C)[C@@H](CN(C)S(=O)(=O)c2ccccc2)Oc2ccc(NC(=O)Cn3cnnn3)cc2CC1=O	none (no result: NSD2 inh)
CC(=O)Oc1cc2c3c(c1)/C(=C1/SC(=S)NC1=O)C(=O)N3C(C)(C)C=C2C	MLL AF4-AF9 inh 30 (no result: PGC1a acetyl inh)
C[C@H]1CN([C@@H](C)CO)C(=O)Cc2cc(NC(=O)Nc3cccc4ccccc34)ccc2O[C@H]1CN(C)S(=O)(=O)c1ccc(F)cc1	HIV Env fusion 58.9[16.7 µM] (no result: NSD2 inh)
C[C@@H]1CN([C@@H](C)CO)C(=O)Cc2cc(N(C)C)ccc2O[C@H]1CN(C)Cc1ccc(-c2ccccc2)cc1	MLL AF4-AF9 inh 74 (no result: NSD2 inh, HIV Env fusion)
COc1ccc(CCn2ccc(O)c(Cc3c(F)cccc3Cl)c2=O)cc1OC	INS-1E GSIS act 42.7 (no result: PGC1a acetyl inh)
O=C(NC[C@@H]1CC[C@@H]2[C@@H](CN2S(=O)(=O)c2ccccc2[N+](=O)[O-])O1)C1CCOCC1	MLL AF4-AF9 inh 28 (no result: NSD2 inh, INS-1E GSIS act, HIV Env fusion)
CC(=O)c1cccc(NC2c3ncccc3C(=O)N2Cc2ccco2)c1 (stereo not given)	INS-1E GSIS act 50 (no result: HIV Env fusion)
O=C(Nc1cccc(Cl)c1)Nc1nc(-c2ccc(Cl)cc2)cs1	INS-1E GSIS act 128 (no result: MLL AF4-AF9 inh, HIV Env fusion)
CCCc1[nH]nc2c1C(c1ccc(OCCN3CCOCC3)c(OC)c1)C(C#N)=C(N)O2 (stereo not given)	none (no result: NSD2 inh, MLL AF4-AF9 inh, INS-1E GSIS act)
CN(Cc1ccccc1)S(=O)(=O)c1ccc(S(=O)(=O)N(Cc2ccc(F)cc2)C2CCCC2)cc1	PGC1a acetyl inh inconclusive, HIV Env fusion 57.9 (no result: MLL AF4-AF9 inh)
CCN(C[C@H]1N[C@@](CC)(C(=O)OC)[C@H]2C(=O)N(Cc3ccccc3)C(=O)[C@@H]12)C(=O)Nc1ccc(C(F)(F)F)cc1	none (no result: NSD2 inh)
CC(C)CC#Cc1ccc([C@H]2[C@H](CO)N3C(=O)CN(C(=O)NC(C)C)C[C@@H]23)cc1	none (no result: NSD2 inh, PGC1a acetyl inh, MLL AF4-AF9 inh, HIV Env fusion)
CCOC(=O)c1c(-c2ccccc2)oc2ccc(OCC(O)CNCCN(C)C)cc12 (stereo not given)	MLL AF4-AF9 inh 34 (no result: PGC1a acetyl inh)
COc1ccc(NC(=O)C2CCCN2S(=O)(=O)c2ccc3c(c2)CCC(=O)N3)cc1Cl (stereo not given)	HIV Env fusion 85 (no result: NSD2 inh)
CO[C@H](CN(C)Cc1cc(F)ccc1F)[C@H](C)CN(C(=O)Nc1ccc(C(F)(F)F)cc1)[C@H](C)CO	none (no result: NSD2 inh, HIV Env fusion)
CCCCCSc1nc2c(c(=O)[nH]c(=O)n2C)n1CC	none (no result: NSD2 inh, INS-1E GSIS act)
C[C@@H]1CN([C@@H](C)CO)C(=O)c2cccc(NC(=O)Nc3ccc(C(F)(F)F)cc3)c2O[C@H]1CN(C)Cc1ccc(C(F)(F)F)cc1	HIV Env fusion 76[16.7 µM] (no result: NSD2 inh)
CC(=O)Nc1ccc(-c2ccnc3c2CC(C)(C(=O)Nc2cccc(OC(F)(F)F)c2)O3)cc1 (stereo not given)	INS-1E GSIS act 69.3
CN=c1scc(-c2ccco2)n1/N=C/c1ccc(O)c(O)c1	MLL AF4-AF9 inh 26 (no result: NSD2 inh)
